# High-throughput results (PubChem BioAssay)
# RORg inh = ROR gamma (mouse) transcription inhibition. Drosophila S2 Gal4-RORgamma UAS-luciferase reporter, 20 h. Potency, µM (highest dose often 53.6 µM), for inactives: at the highest dose activity change, negative = inhibition, usual class: inhibitors. 310,000 compounds, 5.4% hits; also: potency is read from the fitted curve at half-maximal effect; nearly all actives have a fitted effect of over 60% in size
# Target sequence (P51450 whole entry, looked up, the tested form may be a part): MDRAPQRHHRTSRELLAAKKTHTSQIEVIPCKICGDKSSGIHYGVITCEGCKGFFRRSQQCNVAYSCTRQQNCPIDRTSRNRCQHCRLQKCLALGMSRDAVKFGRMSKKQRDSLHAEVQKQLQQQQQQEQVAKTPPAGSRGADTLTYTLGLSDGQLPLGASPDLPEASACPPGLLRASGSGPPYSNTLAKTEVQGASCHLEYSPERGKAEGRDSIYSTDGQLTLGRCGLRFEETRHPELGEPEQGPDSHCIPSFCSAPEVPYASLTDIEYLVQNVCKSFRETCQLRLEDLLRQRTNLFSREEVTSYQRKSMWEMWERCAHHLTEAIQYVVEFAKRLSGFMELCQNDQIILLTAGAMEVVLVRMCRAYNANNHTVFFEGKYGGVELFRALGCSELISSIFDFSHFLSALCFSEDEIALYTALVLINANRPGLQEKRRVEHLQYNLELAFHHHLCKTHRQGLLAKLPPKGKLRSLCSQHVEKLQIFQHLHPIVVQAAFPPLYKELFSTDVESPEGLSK
#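 Luminescence from a UAS-regulated Photinus luciferase reporter in stably transfected Drosophila Schneider cells is measured; decreased signal marks ROR gamma inhibition. Fusion expression is induced by 700 uM copper sulfate for 20 hr.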
# LDHA block = blocks human lactate dehydrogenase A | P00338 | purified LDHA, NADH/diaphorase-resazurin fluorescence; active compounds read low | activity change, % (values are at about 110 or 230 µM) | 480,000 compounds, 0.15% hits | AID 1347041; in the data active = activity change below about -30%; inconclusive = mostly about -25% to -30%;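 also: plate controls were DMSO wells for no effect and wells without enzyme for full effect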
#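 Resorufin fluorescence (ex540/em590), read at 0 and 20 min after diaphorase/resazurin addition, reports the NADH left after a 5 min room-temperature reaction of 2 nM human LDH5 with 0.06 mM NADH and 0.2 mM pyruvate.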
# TDP1 cell CPT = DT40-hTDP1 cell growth loss with CPT | chicken DT40 Tdp1-/-;hTDP1 cells + 20 nM CPT, ATP luminescence, 48 h | 420,000 compounds, 12% hits | Potency, µM (titrated, usually from 46.2 µM), inactives show at the highest dose activity change, negative = growth inhibition, usual class: inhibitors | AID 686979; also: potency is read from the fitted curve at half-maximal effect; nearly all actives have a fitted effect of over 55% in size
#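 Chicken DT40 Tdp1-/- cells complemented with human TDP1, 400 cells/well, exposed to compounds plus 20 nM camptothecin for at least 48 h at 37 C; viability read as ATP content by CellTiter-Glo luminescence.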
# VP16 counter = Gal4-VP16 reporter inhibition counter-screen | Drosophila S2 Gal4-VP16 UAS-luciferase, luminescence, 20 h | Potency, µM (top dose mostly 53.6 µM), without a hit: top-dose activity, negative = inhibition, hits mostly inhibitors | 310,000 compounds, 3.5% hits | AID 2546;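 also: Gal4-VP16 expression switched on by copper sulfate through the metallothionein promoter; potency is read from the fitted curve at half-maximal effect; nearly all actives have a fitted effect of over 50% in size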
# IL-1B inflam inh = inhibitors of inflammasome signaling (IL-1 beta secretion); AID 743279; THP-1 LPS/ATP IL-1B secretion, AlphaLISA, 16 h; active compounds read low; activity change, % at 57.5 µM; 360,000 compounds, 4.7% hits; in the data active = activity change below about -50%; inconclusive = mostly about -30% to -49%
#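 THP-1 cells pretreated 1 hr with compounds (up to 57.5 uM final), then stimulated with LPS (250 ng/mL final) plus ATP (1.25 mM final); secreted IL-1B measured by AlphaLISA after 16 hr, decreased signal indicating inhibition.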
# TDP1 cell noCPT = qHTS for Inhibitors of human tyrosyl-DNA phosphodiesterase 1 (TDP1): qHTS in cells in absence of CPT. 420,000 compounds, 15% hits. DT40 Tdp1-/- hTDP1 cells, no CPT, ATP luminescence, 48 h. Potency, µM (titrated, usually from 46.2 µM), without a hit: at the highest dose activity change, negative = growth inhibition, actives largely listed as inhibitors. AID 686978, 2013; also: potency is read from the fitted curve at half-maximal effect; nearly all actives have a fitted effect of over 55% in size
#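 Stably hTDP1-transfected Tdp1-null chicken DT40 cells were treated with library compounds minus camptothecin and grown for at least 48 hr at 37 °C, after which cellular ATP was quantified by luminescence.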
# * hit, by the source's call; ? = inconclusive; nt = not tested or not shown; [ ] = another dose, or the depositor's remark. In the library only some 18% were active in any assay of this set; here they are far more common. Unless noted, calls follow the shape of the dose curve; as a rule, active = well fitted curve in the direction sought with a large enough effect; inconclusive = small, poorly fitted or top-dose-only effect, or another doubt; inactive = no such curve, though single readings can be large; an effect the other way counts as inactive or inconclusive. Unless noted, % is scaled to controls: 0 for no effect and ±100 for the full control effect.
SMILES,RORg inh,LDHA block,TDP1 cell CPT,VP16 counter,IL-1B inflam inh,TDP1 cell noCPT
CC(C)CCNC(=O)COC(=O)/C=C/c1ccc2ccccc2n1,24%,-9,?,-6%[10 µM],-59*,?
COc1ccc(NC(=O)C(=O)NC(C)C)cc1N1CCCCS1(=O)=O,nt,-16,nt,nt,nt,nt
COc1cc2c(cc1OC)CN(C(=O)CN(Cc1ccccc1)S(=O)(=O)c1ccccc1)CC2,nt,-12,nt,nt,nt,nt
COc1ccc(-n2c(C)c(C(C)=O)c3cc(OC(C)=O)ccc32)cc1,-25%,-1,5.2µM*,-12%,35,7.3µM*
CCOc1ccc(OCCCC(=O)Nc2nc3ccccc3[nH]2)cc1,-39%,-5,14%,1%,9,1%
Cc1cccc(-c2nn3c(=O)cc(CN4CCN(S(=O)(=O)c5ccc(Cl)cc5)CC4)nc3s2)c1,nt,-1,3%,nt,nt,16µM*
CC(C)c1ccc(CN2CCC2(C)C(=O)Nc2cccc(Oc3ccccc3)c2)cc1 (stereo unspecified),nt,-6,?,nt,29,18µM*
N#Cc1c(-c2ccc(F)cc2)cc(-c2cccnc2)nc1N,18%,-1,-1%,-3%,-4,-1%
N#Cc1c(-c2ccc(Cl)cc2)cc(-c2ccccc2)nc1SCC(=O)O,?,-9,18µM*,-16%,22,?
CCn1nc(C(=O)N2CC(C(=O)N(C)C)Oc3ccccc32)c2ccccc2c1=O (stereo unspecified),nt,18,nt,nt,nt,nt
CCCCCC(=O)N(c1ccc(OCC)cc1)S(=O)(=O)c1ccc2c(c1)n(C)c(=O)n2C,nt,-6,21µM*,nt,nt,16µM*
CC1=NN(C(N)=S)C(=O)C1N=Nc1ccccc1[N+](=O)[O-] (stereo unspecified),nt,-18,?,nt,16,-20%
N#C/C(=C\c1cccn1-c1cccc(Br)c1)c1ccccc1,nt,-1,nt,nt,nt,nt
Clc1ccc2nc(-c3ccccn3)c(Nc3ccc4c(c3)OCO4)n2c1,7.9µM*,1,?,?,6,21µM*
ClC(/C=N/n1cnnc1)=C/c1ccccc1,-18%,-4,15µM*,24%,-94*,1.8µM*
O=[N+]([O-])c1cc(/C=N/Nc2ccc(S(=O)(=O)Nc3ccc(Cl)cc3)cc2[N+](=O)[O-])ccc1Cl,nt,-4,nt,nt,nt,nt
O=C(N/N=C(/C=C/c1ccccc1)c1ccccc1)c1cccs1,nt,0,nt,nt,nt,nt
Cc1cc(C(F)(F)F)nc(Sc2nc(C)cc(C)c2C#N)n1,nt,-3,nt,nt,nt,nt
O=C(Cn1c(=O)cc(C(=O)N2CCCC2)c2ccccc21)Nc1ccccc1F,nt,-14,nt,nt,nt,nt
COc1cccc(C2C3=C(CC(C)(C)CC3=O)Nc3nc(-c4cc(OC)c(OC)c(OC)c4)nn32)c1 (stereo unspecified),nt,7,nt,nt,nt,nt
Cc1nc(SCC(=O)Nc2ccc3ccccc3c2)oc1C,nt,-4,nt,nt,nt,nt
O=C(Nc1ccc(S(=O)(=O)NC2=NCCCCC2)cc1)c1ccc(Cl)c([N+](=O)[O-])c1,nt,-1,?,nt,-96*,23µM*
CC(C(=O)NCc1cccs1)N1CCC(O)CC1 (stereo unspecified),nt,-2,nt,nt,nt,nt
O=C(/C=C/c1cccc(Br)c1)NC1CCN(Cc2ccccc2)CC1,0%,-9,?,-5%,-78*,23µM*
CCN(CC)c1nc2ccccc2nc1C(=O)Nc1ccc(OC)c(OC)c1,nt,9,nt,nt,nt,nt
SMILES,RORg inh,LDHA block,TDP1 cell CPT,VP16 counter,IL-1B inflam inh,TDP1 cell noCPT
CCOc1ccccc1Oc1c(C(F)(F)F)oc2cc(OC(=O)c3ccccc3F)ccc2c1=O,nt,12,nt,nt,nt,nt
Nc1nccnc1C(=O)NCC(F)(F)F,nt,12,nt,nt,nt,nt
CCNC(=S)NNC(=O)c1cc(-c2cc(C)ccc2C)nc2ccccc12,0.35µM*,2,15µM*,-22%,5,15µM*
COc1ccc2nc(NC(=O)C3CCN(S(=O)(=O)c4cccc5nsnc45)CC3)sc2c1,?,0,15µM*,5%,-77*,?
O=C(c1cccc(S(=O)(=O)NC2CC2)c1)N1CCN(c2ccccc2F)CC1,nt,3,nt,nt,nt,nt
Nn1c(-c2ccco2)n[nH]c1=S,3%,-1,-7%,5%,20,-10%
COc1cccc(-c2c(NC(=O)c3cccc([N+](=O)[O-])c3)oc3ccc(Cl)cc3c2=O)c1,nt,-4,nt,nt,nt,nt
CCC(NC(=O)Nc1nccs1)(C(F)(F)F)C(F)(F)F,1%[10 µM],-5,4%,0%,99,-15%
O=S(=O)(c1cccc(-c2csc(N/N=C/c3ccco3)n2)c1)N1CCOCC1,21%,-2,16µM*,16%,-72*,13µM*
O=C(C[C@H]1CC[C@@H](NS(=O)(=O)c2ccccc2)[C@@H](CO)O1)NCc1ccc(Cl)c(Cl)c1,nt,0,21µM*,nt,21,21µM*
O=C(O)CNCc1cccc(F)c1,nt,1,nt,nt,nt,nt
COc1cc(CN(C)CC(=O)c2[nH]c(C)c(C(C)=O)c2C)ccc1OC(F)F,3%,-7,8.2µM*,2.8µM*,-28,3.7µM*
CCN(CC(=O)Nc1ccc(NC(C)=O)cc1)C(=O)c1cn(-c2ccccc2)nc1-c1cccs1,nt,0,-20%,nt,-10,?
C=Cc1cc2c(cc1O)CCC1C2CCC2(C)C(O)CCC12 (stereo unspecified),nt,-7,?,nt,?,16µM*
N#Cc1ccc(CSCc2nc(N)nc(Nc3ccccc3)n2)cc1,nt,1,nt,nt,nt,nt
CCOc1ccccc1NC(=S)N1CCN(c2ccccc2F)CC1,?,-6,?,14µM*,-8,21µM*
C/C(=N\O)c1ccc2c(c1)OCCO2,32%,-1,-4%,-8%,-24,3.7µM*
O=c1c2ccccc2nc(-c2ccccc2Cl)n1O,10µM*,-8,12%,?,20,-10%
Cc1onc(-c2ccccc2)c1C(=O)N/N=C/c1cn(C)c2ccccc12,11µM*,-8,-24%,?,30,?
COc1ccc(C(=O)NC2CCCCC2)cc1S(=O)(=O)N1CCCC1,39%,-7,-17%,11%,0,-25%
